By inhibition is commonly meant the drop in the measured response relative to a control, in per cent.

The structures appear in SMILES notation. In all, about 190,000 compounds went through this assay and about 1,300 (0.68%) were called active. For the sample, actives were picked, then their nearest neighbours and some compounds at random. Unmarked numbers belong to inactive results. Cut-off read from the data, not from the text of the source: active = inhibition above about 50%; inactive = the rest.

The target of this assay is Mannose-6-phosphate isomerase (Homo sapiens) (UniProt P34949). The assay can be described thus: human PMI inhibitors, high substrate, primary screen, biochemical, fluorescence intensity, high mannose 6-phosphate (AID 1220). The following applies: recombinant PMI enzyme, coupled fluorescence intensity; at 20 µM; hits give high values.
Sequence of Mannose-6-phosphate isomerase (Homo sapiens) (P34949 whole entry, looked up): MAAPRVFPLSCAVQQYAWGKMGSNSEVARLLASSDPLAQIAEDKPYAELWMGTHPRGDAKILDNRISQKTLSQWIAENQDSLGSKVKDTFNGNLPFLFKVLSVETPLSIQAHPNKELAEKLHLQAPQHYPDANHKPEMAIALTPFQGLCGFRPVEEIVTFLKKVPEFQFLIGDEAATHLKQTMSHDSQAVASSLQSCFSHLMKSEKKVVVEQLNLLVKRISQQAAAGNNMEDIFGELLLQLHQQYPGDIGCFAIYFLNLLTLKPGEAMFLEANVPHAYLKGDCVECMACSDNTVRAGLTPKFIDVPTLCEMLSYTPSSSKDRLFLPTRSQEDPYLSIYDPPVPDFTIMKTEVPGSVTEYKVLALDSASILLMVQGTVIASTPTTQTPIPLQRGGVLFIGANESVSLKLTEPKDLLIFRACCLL
Regarding `COc1ccc2nc3ccccc3nc2c1NC(=O)c1ccc(Cl)cc1`, the inhibition was 23%.
For `O=C(c1ccccc1F)N1CCN(c2ccc([N+](=O)[O-])c3ncccc23)CC1` the value was 38.3%.
Under `COc1ccc(CCNC(=O)C(=O)NCC2OCCN2S(=O)(=O)c2ccc(Br)cc2)cc1OC` (configuration not stated) stands -12.7%.
Under `O=C(CSCc1ccc(Cl)cc1)NCCSCc1ccco1` stands 4%; under `Cc1ccnc(NC(=O)C(C)n2cc([N+](=O)[O-])cn2)c1` (configuration not stated), -10.1%; under `O=S(=O)(Nc1nc2ccccc2nc1Cl)c1ccc(Cl)cc1`, -2.7%.
As for `COc1ccccc1N/C=C1/Sc2cc(Cl)ccc2NC1=O`, the inhibition is 3%.
For `COC(=O)c1ccc(CC(=O)c2c(C)cc(O)cc2O)o1` the value was 50.8% (active).
Take `COc1cc2c(cc1NCc1ccccn1)oc1ccccc12`: the inhibition is 56.9% (active).
For `C=CCn1c(COc2ccccc2F)nnc1SCCN1C(=O)c2ccccc2C1=O`, the inhibition was 10.7%.
Under `CCc1ccc(N2CC(C(=O)N/N=C/c3cc([N+](=O)[O-])ccc3O)CC2=O)cc1` (configuration not stated) stands -15.8%.
On to `CC(C)c1ccc2oc(-c3cc(N)ccc3O)nc2c1`, for which the inhibition is -12.6%.
Under `COc1cccc(-n2c(Cc3cc(=O)[nH]c(=O)[nH]3)nnc2SCC(=O)N2CCC(C)CC2)c1` stands 3.3%.
For `O=C(/C=C/c1ccoc1)c1ccccc1O` the value was 17.9%; for `CC(C)CC1C(C#N)=C(N)OC2=C1C(=O)CC(c1ccccc1)C2` (configuration not stated), 57% (active); for `Cc1cc2c(cc(C(=O)OCC(=O)NCc3ccco3)n2C)s1`, -6.2%.
For `Cc1nnc(C)c2c(C)n(C(c3ccccc3)c3ccccc3)c(C)c12` the value was 8%.
Turning to `O=C(c1ccc(-c2ccccc2)cc1)N1CCC(C(=O)N2CCCC2)CC1`, the inhibition was 5.4%.
On to `Cc1ccc(/C=N/NC(=O)CNC(=O)COc2ccccc2)cc1`, for which the inhibition is 8.2%.
For `CCCC(=O)c1cc(F)c(N2CCN(S(=O)(=O)c3ccccc3)CC2)cc1C` the value was 14.8%; for `Cc1nn(-c2ccccn2)c2c1-c1nc(N3CCOCC3)ncc1CC2`, 57.5% (active).
For `C=CCc1cc(/C=C2/NC(=S)NC2=O)cc(OC)c1O` the value was 15.3%; for `CCOC(=O)c1c(C)c(C(=O)NCc2ccccn2)c(C)n1CC`, 12.2%.
For `O=C(O)c1cc(Cl)c(Cl)cc1C(=O)Nc1cccc2cccnc12` the value was 46%.
As for `CC1CCN(CC(=O)Nc2sc3c(c2C#N)CCC3)CC1`, the inhibition is -6.5%.
For the compound `O=C(NCc1ccccc1)NC1CCCCC1`, the inhibition was 5.5%.
Under `CCOc1ccc(NC2=C(OC)C(=O)c3ccccc3C2=O)cc1` stands 25.9%; under `CCCCCCN1C(=O)C(O)=C(C(C)=O)C1c1ccc(Cl)cc1` (configuration not stated), 3.1%; under `C=CCNC(=S)N1CCN(c2ncc3c(=O)c(C(=O)O)cn(CC)c3n2)CC1`, 14.8%.
Under `CCNc1ccc(C(=O)OCC)cc1NC(=O)c1cccc(N(C)C)c1` stands 6.9%; under `Cc1cc(O)ccc1N=Cc1c(C(F)(F)F)[nH][nH]c1=O`, 62.2% (active); under `CCOC(=O)C1(C)C=C(Nc2ccc(C)cc2)C(=O)N1c1ccc(C)cc1` (configuration not stated), -5.2%.
Under `Cc1cccc(C(c2c(C)nn(-c3ccccc3)c2N)c2c(C)nn(-c3ccccc3)c2N)c1` stands 16.3%; under `CCCc1n(CC)c2ccccc2[n+]1CC(O)COC1CCCCC1` (configuration not stated), -2.9%; under `C=CCOc1cccc(/C=C2\C(=O)N(Cc3ccc(C)cc3)C(C)=C2C(=O)OC)c1`, 10.8%.
With `O=C(Nc1nc(-c2ccc(Cl)cc2Cl)cs1)c1ccc(OCC2CCCO2)cc1` (configuration not stated), the inhibition was 11.1%.
Turning to `Cc1ccccc1NC(=O)c1c2c(nc3ccccc13)CCC2`, the inhibition was -4.6%.
For `COc1ccc2cc3cc(C(=O)NCCN4CCN(Cc5ccccc5)CC4)oc3nc2c1` the value was -5.6%; for `CC(=O)Nc1cccc(NC(=S)Nc2ccc(F)cc2F)c1`, 55.8% (active).
Take `Cc1ccc(C(=O)Nc2ccc(Br)cc2)cc1S(=O)(=O)Nc1ccccn1`: the inhibition is 3.7%.
Under `O=C(CSc1nnc(-c2ccco2)o1)NC1CCCCCC1` stands -4.7%.
Under `CCOC(=O)Cn1cc(C(=O)c2cccs2)c2ccccc21` stands 5.6%; under `CN(Cc1cc(=O)n2ccsc2n1)c1ccccc1`, -17.6%; under `N#Cc1ccc(NC(=O)CN2C(=O)NC(Cc3ccccc3)C2=O)cc1` (configuration not stated), 3.6%.
In the case of `CC(C)C(=O)NC(c1cccc([N+](=O)[O-])c1)c1c(O)ccc2ccccc12` (configuration not stated), the inhibition is 26.6%.
For `CN(C)C(=C(C#N)C#N)N1CCN(c2ccc(Cl)c(Cl)c2)CC1` the value was 6.1%.
For `O=C(O)c1ccc(Cl)c(S(=O)(=O)Nc2ccccc2N2CCOCC2)c1` the value was -3.7%.
For the compound `CCOc1ccccc1OCCNC1CCCC1`, the inhibition is -5%.
Under `Cc1ccc(SCCNC(=O)CN(c2ccc3c(c2)OCO3)S(C)(=O)=O)cc1` stands 13.2%; under `N#Cc1ccsc1NC(=O)CN1CCN(c2ccccc2)CC1`, 7.6%.
Under `COc1ccc2c([N+](=O)[O-])c(Cl)[nH]c2c1` stands 67.9% (active); under `COc1ccc(NC(=O)CSc2cc(C)ccc2C)cn1`, 10.5%; under `COc1cc(/C=N/NC(=O)C(Cc2c[nH]c3ccccc23)NC(=O)OCC(C)C)cc([N+](=O)[O-])c1O` (configuration not stated), 6.2%.
For `C=C(C)C1Cc2c(C)nn(-c3ccccn3)c2C1` (configuration not stated) the value was -10.9%.
With `O=S(=O)(c1ccccc1)N1CCN=C1SCc1ccc(Cl)c(Cl)c1`, the inhibition was -0.5%.
For `O=C(CSc1nnc(-c2ccc(Cl)s2)o1)N1CCOCC1` the value was 30.1%.
For `O=C(N/N=C\c1ccc(-c2ccccc2[N+](=O)[O-])o1)C1COc2cc3ccccc3cc2O1` (configuration not stated) the value was 65.2% (active).
Under `COc1ccc(CCNC(=O)COC(=O)/C=C/c2cc(OC)c(OC)c(OC)c2)cc1OC` stands -0.4%.
For the compound `Cc1ccc(-n2c(=O)c3ccccc3n(CC(=O)NCc3ccco3)c2=O)cc1`, the inhibition was -5.8%.
Under `CCC(=O)NC1=C(NC(C)c2ccccc2)C(=O)c2ccccc2C1=O` (configuration not stated) stands -10.2%; under `CCOc1cc(N2CCOCC2)c(OCC)cc1NC(=O)CSc1ncn[nH]1`, 53% (active); under `CCN(C(=O)CSc1nnc(-c2c[nH]c3ccccc23)o1)C1CCS(=O)(=O)C1` (configuration not stated), 4.2%.
Under `Cc1cccc(OCC(=O)OCC(=O)c2c(N)n(C)c(=O)n(C)c2=O)c1C` stands 3.8%.
For `O=C(COC(=O)c1cc(=O)c2ccccc2o1)NC1CCCC1` the value was 30.5%.
For `CCN1CCC(NC(=O)Nc2ccc(F)cc2F)CC1`, the inhibition is -11.5%.
Under `OC(COC1CCCCC1)CN1CCN(c2ccccc2)CC1` (configuration not stated) stands 10.6%; under `COc1ccccc1OCc1ccc(C(=O)NCc2cccnc2)o1`, 6.8%.
In the case of `COc1ccc(CCC(=O)N2c3ccccc3CC2C)cc1` (configuration not stated), the inhibition is 14.3%.
Under `Cc1ncc(CC(=O)n2cc(C(=O)c3cc(F)ccc3O)cn2)s1` stands 8.5%; under `O=[N+]([O-])c1ccc(COc2cccc(CNc3ccc(F)cc3)c2)cc1`, -3.6%.
For the compound `C/C(=C\C(=S)Nc1ccccc1)Nc1ccc2ccccc2c1`, the inhibition was 60% (active).
With `O=C(Cn1cncn1)N/N=C/c1ccc(Cl)cc1`, the inhibition was -5%.
For `O=c1c2ccccc2ncn1Cc1cccc2ccccc12` the value was 7.1%.
For `Cc1cccc(/C=N/NC(=O)CNc2cccc3ccccc23)n1` the value was 61.8% (active); for `O=C(Nc1ccc2oc(-c3ccc(F)cc3)nc2c1)c1ccccc1F`, 1%.
For the compound `CC(C)N1CC=C2C(C#N)=C(N)C(C#N)(C#N)[C@H](c3ccoc3)[C@H]2C1`, the inhibition is 58.4% (active).
Under `CCN(CCn1cccn1)C(=O)CCc1nnc(-c2ccc3c(c2)OCO3)o1` stands 5.8%.
For `O=C(OCC(=O)N1CCN(C(=O)c2ccco2)CC1)c1cc(-c2cccc(Br)c2)nc2ccccc12` the value was 9.6%; for `C=CCNC(=O)c1ccc2c(c1)nnn2C`, 3.7%.
For `COc1ccc(-c2cc(C(=O)Nc3cc(C)on3)no2)cc1` the value was -3.1%.
Take `CC1CCCN(c2cc(N(C)CCO)c([N+](=O)[O-])c3nonc23)C1` (configuration not stated): the inhibition was 18%.
On to `Cc1cc(C(=O)CSCCCn2c(=O)[nH]c3ccccc32)c(C)n1C`, for which the inhibition is -21.9%.
For `CCCC(O)(c1ccc(Cl)cc1)C(CN1CCOCC1)c1ccccc1` (configuration not stated) the value was 5.2%.
For `Cc1ccc2nc(C)/c(=N\O)c(C)nc2c1` the value was 2.2%; for `O=C(Nc1cccc(NC(=O)C2CCCO2)c1)c1ccco1` (configuration not stated), 13.7%; for `Cc1cc(C(F)F)n2nc(C(=O)Nc3ccccc3Br)nc2n1`, -3.5%.
For `CCOC(=O)c1c(NC(=O)CN2CCCc3ccccc32)sc(C)c1CC` the value was 7.2%.
Regarding `Cn1c(SCC(=O)c2ccc3c(c2)OCO3)nnc1C1COc2ccccc2O1` (configuration not stated), the inhibition was 1.3%.
Under `O=C1C(Cl)=C(NCCCO)C(=O)c2ccccc21` stands 2.8%.
Under `O=C(NC(c1ccccc1)c1ccccc1)C1(c2cccs2)CCOCC1` stands -1.3%.
For `COc1cc(C2C(C#N)=C(N)OC3=C2C(=O)CCC3)c([N+](=O)[O-])cc1OC` (configuration not stated) the value was 52% (active); for `Cc1ccc(S(=O)(=O)Cn2nnnc2C(C)N2CCN(C(=O)c3ccco3)CC2)cc1` (configuration not stated), 11.7%.
Turning to `CC1(C)CC(NCCN2CCN(C3=CC(=C(C#N)C#N)CC(C)(C)C3)CC2)=CC(=C(C#N)C#N)C1`, the inhibition was 12.4%.
Under `Cc1nc(C#N)c(N/N=C/c2cccc(Cl)c2)o1` stands 12.6%; under `O=C1NC2=C(CCc3ccccc32)C(c2ccccc2)N1` (configuration not stated), 2.3%; under `COC1(NC(=O)c2ccccc2)C(C)=CC(=O)C=C1C`, 6.7%.
Under `CC(C)OCCCNc1ncc2c(n1)CC(c1cccs1)CC2=O` (configuration not stated) stands 61.9% (active).

The record behind these values is PubChem BioAssay AID1220 (Sanford-Burnham Center for Chemical Genomics, 2008).
